Measurements reported in ChEMBL document CHEMBL1961873, “Compounds: GSK PKIS; Assays: Nanosyn kinase panel” (2012).

Legend:
[1] = biological target: Serine/threonine-protein kinase pim-2 (Homo sapiens) (UniProt Q9P1W9); conditions: at 1 µM;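 also: each value is a mean of the inhibition measurements against the kinase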
[2] = biological target: Serine/threonine-protein kinase pim-3 (Homo sapiens) (UniProt Q86V86); conditions: at 0.1 µM
[3] = biological target: Serine/threonine-protein kinase pim-3 (Homo sapiens) (UniProt Q86V86); conditions: at 1 µM
[4] = biological target: T1, MAP kinase-activated protein kinase 5 (Homo sapiens) (UniProt Q8IW41); conditions: at 0.1 µM
T1 sequence (whole entry): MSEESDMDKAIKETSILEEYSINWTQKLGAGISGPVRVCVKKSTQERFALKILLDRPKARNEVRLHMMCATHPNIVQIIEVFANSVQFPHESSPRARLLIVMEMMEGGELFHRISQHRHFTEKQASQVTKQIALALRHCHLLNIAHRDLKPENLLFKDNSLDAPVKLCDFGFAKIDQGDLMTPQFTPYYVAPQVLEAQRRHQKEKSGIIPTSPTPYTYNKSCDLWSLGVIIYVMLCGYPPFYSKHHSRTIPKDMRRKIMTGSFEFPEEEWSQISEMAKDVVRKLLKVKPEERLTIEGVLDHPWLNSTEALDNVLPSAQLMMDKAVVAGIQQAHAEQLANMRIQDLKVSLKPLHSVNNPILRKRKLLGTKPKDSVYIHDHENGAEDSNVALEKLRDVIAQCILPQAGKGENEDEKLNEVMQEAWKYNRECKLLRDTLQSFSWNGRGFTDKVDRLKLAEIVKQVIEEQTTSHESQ

[5] = biological target: T1, MAP kinase-activated protein kinase 5 (Homo sapiens); conditions: at 1 µM
[6] = biological target: Serine/threonine-protein kinase SIK1 (Homo sapiens) (UniProt P57059); conditions: at 0.1 µM
[7] = biological target: Serine/threonine-protein kinase SIK1 (Homo sapiens) (UniProt P57059); conditions: at 1 µM
[8] = biological target: Serine/threonine-protein kinase SIK2 (Homo sapiens) (UniProt Q9H0K1); conditions: at 0.1 µM
[9] = biological target: Serine/threonine-protein kinase SIK2 (Homo sapiens) (UniProt Q9H0K1); conditions: at 1 µM
[10] = biological target: T2, Serine/threonine-protein kinase TBK1 (Homo sapiens) (UniProt Q9UHD2); conditions: at 0.1 µM
T2 sequence (whole entry): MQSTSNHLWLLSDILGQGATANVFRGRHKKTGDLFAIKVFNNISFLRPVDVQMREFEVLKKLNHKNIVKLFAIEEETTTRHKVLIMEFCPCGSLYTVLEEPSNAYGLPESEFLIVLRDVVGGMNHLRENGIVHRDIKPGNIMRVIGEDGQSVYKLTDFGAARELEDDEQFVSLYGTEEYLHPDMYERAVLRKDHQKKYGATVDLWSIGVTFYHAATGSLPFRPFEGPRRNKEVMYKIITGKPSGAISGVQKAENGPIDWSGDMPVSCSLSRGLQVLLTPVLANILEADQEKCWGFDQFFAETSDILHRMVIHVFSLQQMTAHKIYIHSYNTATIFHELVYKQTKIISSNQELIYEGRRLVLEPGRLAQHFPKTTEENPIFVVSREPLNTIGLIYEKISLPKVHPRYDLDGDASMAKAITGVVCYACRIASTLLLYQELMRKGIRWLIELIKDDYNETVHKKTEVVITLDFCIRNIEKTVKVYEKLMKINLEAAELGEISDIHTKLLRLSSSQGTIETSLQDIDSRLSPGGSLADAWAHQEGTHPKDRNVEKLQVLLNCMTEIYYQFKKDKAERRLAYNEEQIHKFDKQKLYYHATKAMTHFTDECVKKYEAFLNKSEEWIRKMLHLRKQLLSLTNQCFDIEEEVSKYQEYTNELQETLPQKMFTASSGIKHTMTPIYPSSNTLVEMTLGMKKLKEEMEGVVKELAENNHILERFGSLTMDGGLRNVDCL

[11] = biological target: T2, Serine/threonine-protein kinase TBK1 (Homo sapiens); conditions: at 1 µM
[12] = biological target: T3, Testis-specific serine/threonine-protein kinase 1 (Homo sapiens) (UniProt Q9BXA7); conditions: at 0.1 µM
T3 sequence (whole entry): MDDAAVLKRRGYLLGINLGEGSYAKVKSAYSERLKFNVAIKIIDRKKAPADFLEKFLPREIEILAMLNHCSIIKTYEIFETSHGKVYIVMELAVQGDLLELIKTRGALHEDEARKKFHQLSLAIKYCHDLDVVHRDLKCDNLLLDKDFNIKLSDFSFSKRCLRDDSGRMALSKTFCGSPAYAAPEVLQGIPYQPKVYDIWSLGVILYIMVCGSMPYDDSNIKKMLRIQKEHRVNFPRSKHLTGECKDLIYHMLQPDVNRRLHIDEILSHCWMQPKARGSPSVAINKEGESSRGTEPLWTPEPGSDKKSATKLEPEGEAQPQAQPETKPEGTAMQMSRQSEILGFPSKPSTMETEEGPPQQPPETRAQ

[13] = biological target: T3, Testis-specific serine/threonine-protein kinase 1 (Homo sapiens); conditions: at 1 µM
[14] = biological target: T4, Testis-specific serine/threonine-protein kinase 2 (Homo sapiens) (UniProt Q96PF2); conditions: at 0.1 µM
T4 sequence (whole entry): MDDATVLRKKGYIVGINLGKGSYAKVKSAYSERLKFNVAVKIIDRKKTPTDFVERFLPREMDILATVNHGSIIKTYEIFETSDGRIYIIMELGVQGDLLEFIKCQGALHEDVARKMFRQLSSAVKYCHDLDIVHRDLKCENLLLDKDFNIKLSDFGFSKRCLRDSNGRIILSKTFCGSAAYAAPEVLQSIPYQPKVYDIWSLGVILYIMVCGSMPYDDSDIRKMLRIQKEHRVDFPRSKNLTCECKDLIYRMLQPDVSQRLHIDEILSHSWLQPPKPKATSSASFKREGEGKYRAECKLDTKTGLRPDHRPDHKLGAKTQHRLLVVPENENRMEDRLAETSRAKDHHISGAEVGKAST

[15] = biological target: T4, Testis-specific serine/threonine-protein kinase 2 (Homo sapiens); conditions: at 1 µM
[16] = biological target: Casein kinase I isoform alpha (Homo sapiens) (UniProt P48729); conditions: at 0.1 µM
[17] = biological target: Casein kinase I isoform alpha (Homo sapiens) (UniProt P48729); conditions: at 1 µM
[18] = biological target: Casein kinase I isoform gamma-1 (Homo sapiens) (UniProt Q9HCP0); conditions: at 0.1 µM
[19] = biological target: Casein kinase I isoform gamma-1 (Homo sapiens) (UniProt Q9HCP0); conditions: at 1 µM
[20] = biological target: Casein kinase I isoform gamma-2 (Homo sapiens) (UniProt P78368); conditions: at 0.1 µM;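 also: values are mean inhibition figures reported as part of the GSK PKIS dataset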
Chain of Casein kinase I isoform gamma-2 (Homo sapiens) (P78368 whole entry, looked up, canonical isoform): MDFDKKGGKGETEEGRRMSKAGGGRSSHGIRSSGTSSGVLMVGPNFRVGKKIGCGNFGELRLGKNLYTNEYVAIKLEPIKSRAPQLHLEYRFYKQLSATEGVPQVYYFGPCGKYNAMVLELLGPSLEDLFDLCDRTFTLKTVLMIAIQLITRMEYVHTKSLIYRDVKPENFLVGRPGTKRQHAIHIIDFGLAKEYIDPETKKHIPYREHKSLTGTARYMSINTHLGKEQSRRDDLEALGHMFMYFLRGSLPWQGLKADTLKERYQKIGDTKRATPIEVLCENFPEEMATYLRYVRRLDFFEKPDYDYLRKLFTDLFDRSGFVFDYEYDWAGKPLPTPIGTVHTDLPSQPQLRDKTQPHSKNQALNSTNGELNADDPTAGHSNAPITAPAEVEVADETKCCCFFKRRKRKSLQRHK

Chain of Serine/threonine-protein kinase pim-2 (Homo sapiens) (Q9P1W9 whole entry, looked up): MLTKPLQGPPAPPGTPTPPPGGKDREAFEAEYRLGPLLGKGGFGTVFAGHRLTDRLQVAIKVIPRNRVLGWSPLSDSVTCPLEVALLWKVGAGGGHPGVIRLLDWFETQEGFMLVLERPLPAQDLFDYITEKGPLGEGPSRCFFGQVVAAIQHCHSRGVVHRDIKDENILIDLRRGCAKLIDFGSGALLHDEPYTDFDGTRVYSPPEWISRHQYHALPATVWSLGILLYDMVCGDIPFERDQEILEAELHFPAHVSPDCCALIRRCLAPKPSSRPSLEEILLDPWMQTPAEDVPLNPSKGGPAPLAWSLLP
Chain of Serine/threonine-protein kinase SIK1 (Homo sapiens) (P57059 whole entry): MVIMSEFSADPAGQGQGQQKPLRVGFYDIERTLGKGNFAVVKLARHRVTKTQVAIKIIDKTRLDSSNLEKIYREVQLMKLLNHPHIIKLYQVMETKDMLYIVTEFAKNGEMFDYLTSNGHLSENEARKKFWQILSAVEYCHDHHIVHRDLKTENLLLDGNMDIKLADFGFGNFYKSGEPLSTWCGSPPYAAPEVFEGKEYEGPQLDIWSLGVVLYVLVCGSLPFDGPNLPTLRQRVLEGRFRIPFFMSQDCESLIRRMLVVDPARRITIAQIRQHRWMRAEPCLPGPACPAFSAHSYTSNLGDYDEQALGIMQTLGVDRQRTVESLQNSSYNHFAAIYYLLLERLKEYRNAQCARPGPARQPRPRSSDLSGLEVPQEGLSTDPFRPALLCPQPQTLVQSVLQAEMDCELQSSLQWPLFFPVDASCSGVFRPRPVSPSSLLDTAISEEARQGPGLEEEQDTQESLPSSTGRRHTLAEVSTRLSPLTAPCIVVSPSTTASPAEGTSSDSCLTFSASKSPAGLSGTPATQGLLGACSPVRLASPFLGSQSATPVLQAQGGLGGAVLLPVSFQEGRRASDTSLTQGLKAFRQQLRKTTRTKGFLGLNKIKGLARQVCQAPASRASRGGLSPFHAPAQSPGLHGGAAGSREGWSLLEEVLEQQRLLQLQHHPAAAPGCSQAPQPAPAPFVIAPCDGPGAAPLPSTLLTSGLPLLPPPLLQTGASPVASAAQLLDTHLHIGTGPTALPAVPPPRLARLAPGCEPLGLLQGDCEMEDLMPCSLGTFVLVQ
Chain of Casein kinase I isoform gamma-1 (Homo sapiens) (Q9HCP0 whole entry, looked up, canonical isoform): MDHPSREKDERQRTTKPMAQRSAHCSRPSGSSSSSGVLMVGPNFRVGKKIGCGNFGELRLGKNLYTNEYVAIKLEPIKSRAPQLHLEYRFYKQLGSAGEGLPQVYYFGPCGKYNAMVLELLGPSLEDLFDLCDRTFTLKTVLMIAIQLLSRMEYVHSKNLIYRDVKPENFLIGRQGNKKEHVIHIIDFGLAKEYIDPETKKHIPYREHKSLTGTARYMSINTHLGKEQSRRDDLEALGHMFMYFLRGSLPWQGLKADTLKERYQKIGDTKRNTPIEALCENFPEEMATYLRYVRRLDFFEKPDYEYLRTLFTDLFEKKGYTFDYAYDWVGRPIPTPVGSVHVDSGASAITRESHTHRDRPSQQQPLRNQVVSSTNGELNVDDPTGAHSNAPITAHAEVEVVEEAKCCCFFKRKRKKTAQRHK
Chain of Serine/threonine-protein kinase SIK2 (Homo sapiens) (Q9H0K1 whole entry, looked up): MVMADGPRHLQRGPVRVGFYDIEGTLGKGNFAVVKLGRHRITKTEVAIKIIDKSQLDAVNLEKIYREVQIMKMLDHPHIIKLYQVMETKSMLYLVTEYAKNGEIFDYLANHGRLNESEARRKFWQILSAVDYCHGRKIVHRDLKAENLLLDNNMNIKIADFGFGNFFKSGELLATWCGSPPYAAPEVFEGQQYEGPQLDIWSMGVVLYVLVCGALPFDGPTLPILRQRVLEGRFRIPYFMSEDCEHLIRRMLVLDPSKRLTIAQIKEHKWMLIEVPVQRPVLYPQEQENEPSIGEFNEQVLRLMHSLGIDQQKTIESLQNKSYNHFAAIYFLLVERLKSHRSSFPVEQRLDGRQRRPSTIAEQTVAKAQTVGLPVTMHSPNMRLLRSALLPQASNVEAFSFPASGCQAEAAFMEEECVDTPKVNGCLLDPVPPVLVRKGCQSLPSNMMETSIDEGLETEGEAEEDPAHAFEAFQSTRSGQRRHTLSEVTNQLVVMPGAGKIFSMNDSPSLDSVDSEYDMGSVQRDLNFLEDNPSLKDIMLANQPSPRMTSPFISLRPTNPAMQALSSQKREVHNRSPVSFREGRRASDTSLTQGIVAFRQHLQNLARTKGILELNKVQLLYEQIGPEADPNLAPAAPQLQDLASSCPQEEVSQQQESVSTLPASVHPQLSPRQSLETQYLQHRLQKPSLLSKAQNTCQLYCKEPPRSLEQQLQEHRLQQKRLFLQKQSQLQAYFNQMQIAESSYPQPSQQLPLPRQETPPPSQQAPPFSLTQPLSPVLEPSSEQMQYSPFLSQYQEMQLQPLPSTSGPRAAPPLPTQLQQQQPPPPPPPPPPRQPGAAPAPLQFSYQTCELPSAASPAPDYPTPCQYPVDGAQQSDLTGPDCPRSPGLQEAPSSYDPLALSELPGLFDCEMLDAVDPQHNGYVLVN
Chain of Casein kinase I isoform alpha (Homo sapiens) (P48729 2-337 limits assumed): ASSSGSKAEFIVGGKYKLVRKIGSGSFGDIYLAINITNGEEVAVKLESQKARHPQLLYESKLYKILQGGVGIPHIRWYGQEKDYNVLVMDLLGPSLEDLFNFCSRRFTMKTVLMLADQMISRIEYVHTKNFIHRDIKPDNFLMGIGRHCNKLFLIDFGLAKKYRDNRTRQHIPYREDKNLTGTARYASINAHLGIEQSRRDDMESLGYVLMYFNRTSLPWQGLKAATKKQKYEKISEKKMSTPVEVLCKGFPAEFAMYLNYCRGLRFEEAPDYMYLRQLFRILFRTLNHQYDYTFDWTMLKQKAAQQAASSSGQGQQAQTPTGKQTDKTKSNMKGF

Row | Compound | inhibition [1] [%] | inhibition [2] [%] | inhibition [3] [%] | inhibition [4] [%] | inhibition [5] [%] | inhibition [6] [%] | inhibition [7] [%] | inhibition [8] [%] | inhibition [9] [%] | inhibition [10] [%] | inhibition [11] [%] | inhibition [12] [%] | inhibition [13] [%] | inhibition [14] [%] | inhibition [15] [%] | inhibition [16] [%] | inhibition [17] [%] | inhibition [18] [%] | inhibition [19] [%] | inhibition [20] [%]
1 | CS(=O)(=O)CCNCc1ccoc1-c1ccc2ncnc(Nc3ccc(OCc4ccccc4)cc3)c2c1 | -0.21 | 0.58 | -0.84 | 0.44 | 0.78 | 2.99 | 4.48 | -0.71 | -0.59 | 0.39 | -2.25 | 0.51 | 0.84 | 1.17 | 0.75 | 1.49 | -0.39 | 0.5 | 1.25 | 0.24
2 | COc1cc(Nc2ncc(-c3ccccc3)o2)cc(OC)c1 | 0.6 | 0.03 | -0.34 | 1.24 | 2.34 | 6.1 | 20.6 | 7.38 | 33.8 | 2.71 | 4.2 | 4.25 | 4.53 | 2.32 | 2.49 | 4.52 | 3.47 | 4.39 | 4.78 | 4.11
3 | COc1cccc(-n2ncc3c(N/N=C/c4ccc(C(=O)NCCN(C)C)cc4)ncnc32)c1 | 0.88 | 0.5 | 3.82 | 0.76 | 0.52 | 18.3 | 61.2 | 34.6 | 76 | 2.76 | 11.2 | 1.35 | 0.43 | -0.44 | -0.81 | 1.58 | 7.14 | 2.73 | 11.7 | 1.5
4 | N#Cc1cccc(Nc2ncc(-c3ccccc3)o2)c1 | 0.47 | 0.1 | 2.79 | 1.22 | 2.58 | 1.14 | 4 | 1.76 | 4.74 | 1.05 | 3.86 | 3.9 | 5.55 | 2.41 | 4.88 | 1.55 | 0.38 | 1.61 | 3.03 | 1.82
5 | COc1ccccc1-c1cc(/C=C2\C(=O)Nc3ncc(Br)cc32)cc(Br)c1O | -0.06 | -1.67 | -1.54 | 1.35 | 0.67 | 3.09 | 9.01 | 0.5 | 10.4 | 0.53 | 6.07 | 4.24 | 6.09 | 2.5 | 1.91 | 2.91 | 5.66 | 5.05 | 5.44 | 3.14
6 | CNC(=O)c1cncc(/C=C/c2ccccc2C)c1 | 1.06 | -0.06 | 5.04 | 1.79 | 3.16 | 10 | 39.5 | 9 | 18.5 | 2.9 | 6.39 | 4.49 | 5.13 | 3.39 | 2.6 | 1.22 | 5.05 | 2.73 | 3.62 | 2.46
7 | N#Cc1ccc2c(-c3ccnc(NC4CC4)n3)c(-c3ccc(F)cc3)nn2c1 | 0.72 | -0.27 | -0.29 | 0.61 | -0.5 | 4.86 | 23.5 | 24.1 | 68.9 | 1.15 | 0.07 | 1.44 | -1.14 | 1.07 | -0.63 | 3.72 | 30.1 | 1.85 | 4.03 | 2
8 | Fc1cccc(COc2ccc(Nc3ncncc3C#Cc3ccccc3)cc2Cl)c1 | 1.48 | -0.8 | 3.6 | 2.08 | 4.3 | 3.74 | 5.31 | 9.03 | 6.72 | 5.15 | 6.39 | 3.55 | 6.94 | 2.49 | 4.25 | 5.09 | 7.86 | 4.27 | 4.53 | 3.09
9 | CC1(C)CC(n2cnc(-c3ccc(F)cc3)c2-c2ccnc(N)n2)CC(C)(C)N1 | 0.96 | -0.62 | 0.93 | 0.28 | 0.93 | 0.72 | 3.05 | 1.72 | 1.15 | 0.42 | 0.35 | 1.43 | 2.2 | 0.62 | 2.34 | 12.5 | 58.5 | 0.31 | 2.25 | 0.35
10 | O=C(O[C@H]1CN[C@H](C#Cc2cc3ncnc(Nc4ccc5c(cnn5Cc5ccccc5)c4)c3s2)C1)N1CCOCC1 | -0.51 | -0.77 | -0.59 | -0.48 | -1.44 | -1.61 | -0.04 | -3.57 | 1.23 | -0.69 | 1.41 | 0.75 | -0.13 | -0.69 | -1.3 | -2.11 | 0.76 | -0.81 | 0.82 | -0.61
11 | O=C(O[C@H]1CN[C@H](C#Cc2cc3ncnc(Nc4ccc5c(ccn5Cc5cc(F)ccc5F)c4)c3s2)C1)N1CCOCC1 | 0.17 | -1.4 | -2.6 | 1.04 | 0.93 | 5.35 | 7.23 | 2.92 | 7.13 | 2.75 | 2.11 | 3.63 | 4.15 | 2.52 | 1.57 | 2.93 | 5.4 | 4.17 | 5.41 | 3.09
12 | CS(=O)(=O)CCNCc1ccc(-c2ccc3ncnc(Nc4ccc(OCc5cccc(C(F)(F)F)c5)cc4)c3c2)o1 | -0.48 | 1.17 | 4.36 | 1.34 | 1.44 | 1.69 | 7.19 | 6.4 | 8 | 3.15 | 6.44 | 5.83 | 4.35 | 2.31 | 2.41 | 5.05 | 6.4 | 3.46 | 4.57 | 3.14
13 | NS(=O)(=O)c1ccc(N/N=C2\C(=O)Nc3ccc(C(=O)NCc4ccncc4)cc32)cc1 | 4.93 | 1.9 | 8.56 | 1.84 | 6.01 | 3.99 | 19.8 | 6.03 | 17.1 | 3.83 | 44 | 5.34 | 20.7 | 2.55 | 2.67 | 1.19 | 2.77 | 2.33 | 4.19 | 1.94
14 | CC1=C(C(=O)Nc2ccc3[nH]nc(C)c3c2)C(c2ccc(C(F)(F)F)cc2)CC(=O)N1 (stereo not given) | 0.55 | 0.17 | -2.32 | 0.34 | -0.66 | 0.72 | 1.39 | 4.07 | 0.64 | -1.52 | 3.52 | 1.88 | 0.25 | 1.4 | -4.29 | 2.09 | 3.07 | 1.96 | 3.62 | 1.19
